Source: PubChem BioAssay
Shown are actives, neighbours in structure and some others; about 2.2% of the full set was active somewhere.
Shn3 3UTR inh = reduction of Shn3 3'UTR firefly luciferase signal, primary screen, Schnurri-3 inhibitor project, cell-based, Clone20 osteoblasts, set 2. inhibition, % at 12.5 µM. AID 588674, 2011. Clone20 osteoblast Shn3 3'UTR firefly luciferase, 24 h. actives 0.52% (n = 360,000);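 active means mean inhibition of at least 75% with every replicate also reaching 75%; inconclusive means mean inhibition at least 75% but some replicate below; inactive means mean inhibition below 75%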;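 further: 0% = median of neutral control wells and 100% = pilot-screen positive control compound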
Beta cell apopt = inhibitors of cytokine-induced beta cell apoptosis, primary screen, luminescence | actives 0.8% (n = 300,000) | protection from apoptosis, % (no concentration beside the values) | INS-1E cytokine-induced death, ATP luminescence, 48 h; percent of positive-control rescue, neutral wells zero | AID 435005, 2010;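 active means Every replicate reaches about 75%, or at least half do and their mean reaches it too, limit read from the data; inconclusive means At least half of replicates reach the limit but their mean does not; inactive means Under half of replicates reach the limit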;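 further: 0% = cytokine-treated negative control wells and 100% = positive control rescue; higher means more ATP so stronger rescue from cytokine killing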
CSC inhib = cancer stem cell viability inhibitors, primary screen, luminescence. cancer stem cell-like cells viability. inhibition, % at 7.5 µM. actives 1.1% (n = 300,000). AID 2717, 2010; in the data active means inhibition above about 75%; inconclusive means no clear call, values can overlap the other calls; tested in HMLE shEcad cells
Calb FLC = C. albicans growth inhibition with fluconazole, primary screen, CaCi-2 strain, Alamar Blue fluorescence. C. albicans CaCi-2 (fluconazole-resistant clinical isolate) + fluconazole, 48 h. growth inhibition, % (concentration not given with the values). actives 0.57% (n = 300,000);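 active means growth inhibition above about 58% in most replicates, limit read from the data, passing the limit was not always enough; inconclusive means exactly half the replicates above a set limit; inactive means most replicates below a set limit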;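 further: all wells also contain fluconazole at 8 µg/ml as a sub-toxic cotreatment; 0% = median of DMSO wells and 100% = median of geldanamycin control wells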
PfHsp90 yeast 2 = growth inhibition of PfHsp90-expressing yeast, primary screen, antimalarial PfHsp90 inhibitor project, S. cerevisiae, BacTiter-Glo luminescence, single point, set 2. BacTiter-Glo ATP, 48 h; yeast lacking PDR1 and PDR3 efflux regulators. inhibition, % at 9.4 µM. actives 0.32% (n = 310,000);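 active means every replicate shows inhibition above about 80%, whatever the replicate mean, limit read from the data; inconclusive means mean inhibition reaches the set limit but some replicate falls short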;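 further: 0% = DMSO neutral controls and 100% = 20 µM radicicol positive controls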
Starred values were filed as active, the others as inactive; ? = inconclusive; . = no result given.

SMILES | Shn3 3UTR inh | Beta cell apopt | CSC inhib | Calb FLC | PfHsp90 yeast 2
CN(C)CCCN(C(=O)c1ccc(S(=O)(=O)N2CCc3ccccc3C2)cc1)c1nc2ccc(F)cc2s1 | -3 | 62 | 91* | -2 | .
CCn1c2ccccc2c2cc(NC(=O)C(C)Oc3ccccc3)ccc21 (stereo not given) | 7 | 3 | 41 | -15 | 3
CCCn1cnnc1CNC(=O)C1CCC(=O)N(CCc2cccc(F)c2)C1 (stereo not given) | 9 | 0 | -3 | 8 | -17
COc1ccc(NC(=O)CN(C)C(=O)C2CCCO2)cc1 (stereo not given) | -26 | 0 | . | . | 3
O=C(CNC(=O)[C@@H]1Cc2ccccc2CN1)Nc1ccc2c(c1)OCCO2 | 12 | -4 | -4 | 0 | -5
CC(=O)N1CCN(c2c(F)c(F)c(C(F)(F)F)c(F)c2F)CC1 | 22 | . | . | 15 | -6
COc1ccc(NC(=O)c2sc3ncnc(N4CCN(c5ccccn5)CC4)c3c2C)cc1Cl | 88* | . | 11 | -1 | 103*
Cc1ccc(C(=O)OCn2ncc(Cl)c(Cl)c2=O)cc1 | 91* | 101* | . | 114* | 96*
O=C(O)COc1ccccc1C(Nc1cccnc1)c1cc(Cl)c2cccnc2c1O (stereo not given) | 6 | . | . | 100* | 5
CCCCn1c(N)c(N(CC(C)C)C(=O)c2ccc(S(=O)(=O)N3CCC(C)CC3)cc2)c(=O)[nH]c1=O | -5 | -2 | . | -8 | 13
Cc1ccc(C(=O)NCC(=O)OCC(=O)Nc2ccccc2C#N)s1 | -16 | -4 | 3 | 6 | 25
O=C(Oc1coc(CSc2nnc(NC(=O)c3cccs3)s2)cc1=O)c1ccccc1 | 1 | 0 | 86* | -7 | -10
Cc1cc(N/N=C2\CC(C)CC(C)(C)C2)nc2ccccc12 (stereo not given) | -8 | 6 | 26 | 87* | -5
COc1ccc(/C=C2\CN(Cc3ccccc3)C/C(=C\c3ccc(OC)c(O)c3)C2=O)cc1O | 96* | 104* | 119* | 1 | -9
Brc1ccc(-c2nnc3sc(CN4CCc5ccccc5C4)cn23)cc1 | 18 | . | . | . | 15
Cc1ccc(S(=O)(=O)N2CCCCC2)cc1NC(=O)Cn1ncc(Cl)c(Cl)c1=O | 100* | -20 | 90* | . | -2
CNC(C)C(=O)NC(C(=O)N1CCCC1C(=O)NC1CCCc2ccccc21)C(C)C (stereo not given) | -1 | 52 | 13 | . | .
Cc1ccc(NC(=O)COc2ccc(N(C)C(=O)C(C)(C)C)cc2)cc1S(=O)(=O)N1CCCCC1 | 79 | 115* | 3 | . | -9
Cc1cc(Cl)ccc1OCC(=O)OCC(=O)N1CCC(C(N)=O)CC1 | -3 | -6 | -14 | . | 11
O=C(COc1ccc(/C=N/NC(=O)c2cc3ccccc3o2)cc1Cl)Nc1ccccc1 | 27 | -4 | 116* | 12 | -12
COCCN(CC(=O)NC1CCCCC1)C(=O)/C=C/C(=O)c1ccc(OC)cc1O | 98* | . | . | 2 | 6
CCCCNC(=O)C1(C)CCN1C(=O)c1oc2ccccc2c1C (stereo not given) | -5 | . | . | . | .
N#CC(c1ccccc1)c1ccc2c(C(F)(F)F)cc(C(F)(F)F)nc2n1 (stereo not given) | 78 | 93* | -6 | -4 | 9
CC[C@H](C)Cc1cn([C@@H](CCCCNC(=O)OC(C)(C)C)C(=O)NCCCCCCCCCCC(=O)N2CCN(C(=O)OC(C)(C)C)CC2)nn1 | 69 | 82* | 15 | . | -5
CCN(CC(=O)NCc1cccs1)C(=O)c1ccc(OC)c(OC)c1 | -6 | -3 | -20 | 8 | -9
SMILES | Shn3 3UTR inh | Beta cell apopt | CSC inhib | Calb FLC | PfHsp90 yeast 2
CC(=O)NC(c1ccco1)c1cc(F)c2cccnc2c1O (stereo not given) | -14 | 82* | 22 | . | -31
CCOC(=O)c1c(C)sc2c1N(C(=O)CCl)c1cc(Cl)ccc1S2 | 11 | 0 | 130* | 1 | .
CCN(c1ccccc1)S(=O)(=O)c1ccc(Cl)c(NC(=O)CN2CCN(C)CC2)c1 | -5 | -2 | . | . | -4
CCCc1cc(=O)[nH]c(SCC(=O)Nc2ccc(Br)cc2Br)n1 | 1 | -4 | -6 | 60* | 20
Cc1cccc(Cn2cc(/C=C/[N+](=O)[O-])c3ccccc32)c1 | -10 | -1 | 109* | -5 | .
CC(C)(C)c1ccc(-c2cn(-c3ccc(Br)cc3)c3[n+]2CCCS3)cc1 | 80 | . | . | 102* | -11
CC1=C(C(=O)N(C(C)C)C(C)C)CC(CC(=O)NC(c2ccccc2)c2ccccc2)C(=O)N1CCCN1CCCC1=O (stereo not given) | -20 | . | . | . | .
O=C(CSc1ccc2nnc(-c3ccccn3)n2n1)Nc1ccc(F)cc1F | -2 | -1 | -16 | 4 | 2
COc1cc(/C=C/c2[nH]c(=O)[nH]c(=O)c2[N+](=O)[O-])ccc1OCCC(C)C | -12 | 10 | 77* | -10 | 8
CCCNc1nc2c(c(=O)n(C)c(=O)n2C)n1CCc1ccccc1 | 57 | 35 | -17 | -18 | 30
CCNc1nc(SCCOc2ccc(C)cc2)nc(N(C)C)n1 | 11 | -6 | 53 | -7 | -7
O=C(CNC(=O)c1ccc2ccccc2c1)NCc1ccccc1F | 0 | 0 | -3 | -18 | -4
O=C(CN1C(=O)S/C(=C\C=C\c2ccccc2)C1=O)Nc1ccc(O)cc1 | -26 | 16 | 79* | -1 | 6
Cc1ccccc1NC(=O)CSc1nc2ccccc2c(=O)n1C | 87* | 2 | 8 | -3 | 10
COc1ccc(/C=C(/NC(=O)c2ccco2)C(=O)N2CCCCC2)cc1 | 5 | -14 | -9 | 1 | 6
CCCCn1c(N)c(N(CCOC)C(=O)COC(=O)c2cc(CCC)c(C)s2)c(=O)[nH]c1=O | 6 | . | -17 | -3 | 7
Cc1ccc2occ(/C=N/NC(=O)c3ccccc3O)c(=O)c2c1 | 30 | 42 | -7 | 79* | 14
CN(C)c1cc[n+](CC(=O)Nc2ccc(Oc3ccccc3)cc2)cc1 | -19 | 91* | -5 | -3 | -1
COC(=O)c1c(C)n(-c2ccccc2)c2ccc(O)cc12 | 19 | -2 | 13 | 92* | 10
CCOC(=O)c1ccc(S(=O)(=O)NC2CCC(C)CC2)cc1 (stereo not given) | 38 | 8 | -6 | . | -58
Cc1cc[n+](C2=C([O-])c3ccccc3C(=O)/C2=N\S(=O)(=O)c2cccs2)cc1C | 1 | -6 | -12 | 55 | -6
CN1CCN(C(c2ccc(F)cc2)c2ccc3cccnc3c2O)CC1 (stereo not given) | 27 | . | . | . | -6
Nc1nc(CN2CCCCCC2)nc(Nc2ccc(F)cc2)n1 | 7 | -7 | 3 | -4 | -5
Cc1c(C(=O)N2CCC(C(N)=O)CC2)oc2ccc(Br)cc12 | -36 | 1 | -9 | 1 | .
CCOC(=O)N=Nc1c(O)n(CC(=O)OC)c2ccccc12 | -15 | -1 | 0 | -11 | 9
C[C@@H](CSc1ccc(Br)cc1)CN1CC[C@H](C(C)(C)C)CCC1=O | 14 | -3 | 123* | . | 19
